Inconclusive results are not listed. Calls of active or inactive are those of the source. Unless noted, no rule for the calls is given here.
Legend:
[1] = signal quenchers or enhancers, Cy5 substrate/SSB – biochemical, NIH Clinical Collection, E. coli SSB, artefact control for HCV NS3 helicase inhibitor project (AID 743268); conditions: Cy5-oligo bound E. coli SSB, fluorescence interference
[2] = test system: Hepatitis C virus NS3 helicase; assay: blockers of NS3h binding to DNA – biochemical, fluorescence polarization, NIH Clinical Collection, primary screen (AID 743270); conditions: NS3 helicase binding to Cy5-dT15 DNA, stronger effect = higher value, concentration not given here
[3] = molecular target: Single-stranded DNA-binding protein (Escherichia coli (strain K12)) (UniProt P0AGE0); assay: SSB-ssDNA binding inhibitors – biochemical, fluorescence polarization, NIH Clinical Collection, counter-screen for HCV NS3 helicase inhibitor project (AID 743271; in the data active = inhibition above about 28%); conditions: E. coli SSB-DNA binding, stronger effect = higher value, concentration not given here
[4] = compounds distorting NS3 helicase fluorescence signal – biochemical, NIH Clinical Collection, artefact control for HCV NS3 helicase inhibitor project (AID 743272); conditions: fluorescence interference counterscreen, HCV NS3 helicase assay; stronger effect = lower value;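 also: HCV NS3 helicase with a Cy5 labelled single stranded DNA probe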
[5] = test system: Neuropilin-2 / VEGF-C interaction (human); assay: small molecules blocking Neuropilin-2/VEGF-C interaction – biochemical, microplate binding format, z-score (AID 743281); conditions: microplate NRP2/VEGF-C binding assay; stronger effect = lower value
[6] = test system: Aerobactin synthetase IucA (Klebsiella pneumoniae); assay: inhibition of K. pneumoniae IucA enzyme – biochemical, Tocris library, absorbance (AID 1345561); conditions: purified IucA enzyme assay, absorbance (OD) read-out; stronger effect = lower value;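 tested at 8 µM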;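 also: 100% = enzyme without compound and 0% = no enzyme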
F380Y/beta4 = assay: BK channel mutant inhibitors and activators – cell-based, U2OS BacMam, thallium flux, beta subunits, selectivity assay, profiling panel (AID 1259406;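 active = thallium flux through the channel raised or lowered by more than 3 SD from vehicle-only wells, actives on both sides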;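 also: initial slope of Thallos dye fluorescence rise after thallium is added; log ratio against the mean of 0.3% DMSO vehicle wells on the same plate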); conditions: U2OS BacMam BK variants, at 30 µM
[7] = molecular target: Calcium-activated potassium channel subunit alpha-1 (Homo sapiens) + Leucine-rich repeat-containing protein 26 (Homo sapiens) (UniProt Q12791+Q2I0M4); assay: as above; conditions: U2OS BacMam BK variants, F380Y/Slo1WT/gamma1, at 30 µM
Calcium-activated potassium channel subunit alpha-1 (Homo sapiens) + Leucine-rich repeat-containing protein 26 (Homo sapiens), sequence (Q2I0M4 whole entry, looked up, one chain of several): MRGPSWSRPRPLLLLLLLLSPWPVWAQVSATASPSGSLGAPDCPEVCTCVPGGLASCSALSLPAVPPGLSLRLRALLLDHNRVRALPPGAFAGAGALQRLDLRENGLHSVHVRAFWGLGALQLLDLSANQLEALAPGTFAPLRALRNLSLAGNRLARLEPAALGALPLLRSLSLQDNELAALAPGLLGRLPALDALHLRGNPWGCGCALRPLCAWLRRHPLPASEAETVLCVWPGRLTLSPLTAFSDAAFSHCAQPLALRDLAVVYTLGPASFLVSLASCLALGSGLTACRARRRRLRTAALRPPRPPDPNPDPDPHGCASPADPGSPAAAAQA

R275C/beta4 = assay: as above; conditions: U2OS BacMam BK variants, at 30 µM
[8] = viability loss in pontine glioma line – cell-based, SU-DIPG-XVII, MIPE5.0, CellTiter-Glo, qHTS, dose response (AID 1347060; cut-off not given, nearly all actives have AC50 up to about 26 µM); conditions: CellTiter-Glo ATP luminescence
[9] = viability loss in pontine glioma line – cell-based, JHH-DIPG-1, MIPE4.0, CellTiter-Glo, qHTS, dose response (AID 1347062; cut-off not given, nearly all actives have AC50 up to about 27 µM); conditions: JHH-DIPG-1 viability, CellTiter-Glo ATP luminescence
[10] = viability loss in pontine glioma line – cell-based, SU-DIPG-IV, MIPE4.0, CellTiter-Glo, qHTS, dose response (AID 1347063; cut-off not given, nearly all actives have AC50 up to about 30 µM;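 also: compound exposure lasted 48 hours before the viability readout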); conditions: CellTiter-Glo ATP luminescence
[11] = viability loss in pontine glioma line – cell-based, SU-DIPG-XIII, MIPE5.0, CellTiter-Glo, qHTS, dose response (AID 1347064; cut-off not given, nearly all actives have AC50 up to about 23 µM); conditions: CellTiter-Glo ATP luminescence
[12] = viability loss in pontine glioma line – cell-based, SU-DIPG-XXV, MIPE5.0, CellTiter-Glo, qHTS, dose response (AID 1347065; cut-off not given, nearly all actives have AC50 up to about 26 µM;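 also: cells exposed to compound for 48 hours before ATP readout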); conditions: CellTiter-Glo ATP luminescence
[13] = growth inhibition of DIPG cells – cell-based, MIPE4.0 library, CellTiter-Glo luminescence, qHTS (AID 1347066; cut-off not given, nearly all actives have AC50 up to about 30 µM;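 also: cells exposed to compound for 48 hours before readout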); conditions: SU-DIPG-VI viability, CellTiter-Glo ATP luminescence
[14] = JHH-DIPG-1 glioma cell viability, MIPE5.0 library, CellTiter-Glo luminescence, qHTS (AID 1347067; cut-off not given, nearly all actives have AC50 up to about 26 µM;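 also: cells exposed to compound for 48 hours before readout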); conditions: JHH-DIPG-1 glioma viability, CellTiter-Glo ATP luminescence
[15] = growth inhibition of DIPG cells – cell-based, MIPE5.0 library, qHTS (AID 1347068; cut-off not given, nearly all actives have IC50 up to about 30 µM); conditions: SU-DIPG-XXV viability
[16] = viability loss in pontine glioma line – cell-based, SU-DIPG-XIII, MIPE4.0, CellTiter-Glo, qHTS, dose response (AID 1347061; cut-off not given, nearly all actives have AC50 up to about 37 µM;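 also: cells exposed to compound for 48 hours before readout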); conditions: CellTiter-Glo ATP luminescence
[17] = compounds altering HSF1 focus formation in cells – imaging, Selleck Cancer Library (AID 1347162; in the data active = plate-normalised HSF1 focus index below about 0.46); conditions: human cells, HSF1 nuclear foci imaging, at 10 µM; SSMD: measured here: HSF1 foci SSMD mean; cell count: measured here: cell number; plate-normalised HSF1 focus index: stronger effect = lower value

COc1cc(N)c(Cl)cc1C(=O)NC1CN2CCC1CC2 (stereo not drawn)
inactive: fluorescence ratio [1] 0.94 | inhibition [2] -2.77% | inhibition [3] 9.91% | fluorescence ratio [4] 0.87 | z-score [5] -0.38 | remaining activity [6] 124%

Nc1ccncc1
inactive: remaining activity [6] 127%

CN1C(=O)CN=C(c2ccccc2)c2cc([N+](=O)[O-])ccc21
inactive: fluorescence ratio [1] 1.07 | inhibition [2] 5.94% | inhibition [3] 1.44% | fluorescence ratio [4] 1.04 | z-score [5] -0.553 | log fold change Tl+ flux (F380Y/beta4) 0.0228 | log fold change Tl+ flux [7] -0.000886 | log fold change Tl+ flux (R275C/beta4) 0.0115

CCC(COC(=O)c1cc(OC)c(OC)c(OC)c1)(c1ccccc1)N(C)C (stereo not drawn)
inactive: fluorescence ratio [1] 0.98 | inhibition [2] -1.19% | inhibition [3] -0.87% | fluorescence ratio [4] 0.98 | z-score [5] -1.07
active: log fold change Tl+ flux (F380Y/beta4) -0.301 | log fold change Tl+ flux [7] -0.141 | log fold change Tl+ flux (R275C/beta4) -0.198

CN[C@@H]1C[C@@H](c2ccc(Cl)c(Cl)c2)c2ccccc21
inactive: fluorescence ratio [1] 0.98 | inhibition [2] -3.56% | inhibition [3] -3.95% | fluorescence ratio [4] 0.97 | z-score [5] 0.266 | remaining activity [6] 118% | log fold change Tl+ flux [7] 0.0738

Oc1cc(Cl)ccc1Oc1ccc(Cl)cc1Cl
inactive: fluorescence ratio [1] 1.01 | inhibition [2] 2.27% | inhibition [3] -0.48% | fluorescence ratio [4] 0.91 | log fold change Tl+ flux [7] -0.0387 | log fold change Tl+ flux (R275C/beta4) 0.0409
active: log fold change Tl+ flux (F380Y/beta4) -0.429

CC(C)c1cccc(C(C)C)c1O
inactive: fluorescence ratio [1] 0.96 | inhibition [2] -1.36% | inhibition [3] 4.1% | fluorescence ratio [4] 0.87 | outcome [8] | outcome [9] | outcome [10] | outcome [11] | outcome [12] | outcome [13] | outcome [14] | outcome [15] | log fold change Tl+ flux (F380Y/beta4) -0.00471 | log fold change Tl+ flux [7] -0.0487 | log fold change Tl+ flux (R275C/beta4) -0.0411

CCN(CC)CCOC(=O)C(O)(c1ccccc1)c1ccccc1
inactive: fluorescence ratio [1] 0.99 | inhibition [2] -1.19% | inhibition [3] -0.87% | fluorescence ratio [4] 0.98 | z-score [5] 0.28 | log fold change Tl+ flux (F380Y/beta4) 0.0464 | log fold change Tl+ flux [7] -0.0223 | log fold change Tl+ flux (R275C/beta4) 0.00187

C=C1C[C@@H]2[C@H](CC[C@]3(C)C(=O)CC[C@@H]23)[C@@]2(C)C=CC(=O)C=C12
inactive: fluorescence ratio [1] 1.07 | inhibition [2] 2.77% | inhibition [3] 2.98% | fluorescence ratio [4] 1.05 | outcome [8] | outcome [16] | outcome [9] | outcome [11] | outcome [12] | outcome [13] | outcome [14] | plate-normalised HSF1 focus index [17] 1.09 | log fold change Tl+ flux (F380Y/beta4) 0.013 | log fold change Tl+ flux [7] 0.0186 | log fold change Tl+ flux (R275C/beta4) 0.0226
1.72: SSMD [17]
6870: cell count [17]

CN1C(=O)COc2c(C(=O)NC3CN4CCC3CC4)cc(Cl)cc21 (stereo not drawn)
inactive: fluorescence ratio [1] 1.03 | inhibition [2] 2.77% | inhibition [3] 3.75% | fluorescence ratio [4] 1.02 | z-score [5] 0.29 | outcome [8] | outcome [16] | outcome [9] | outcome [10] | outcome [11] | outcome [12] | outcome [15] | log fold change Tl+ flux (F380Y/beta4) 0.0243 | log fold change Tl+ flux [7] 0.0336 | log fold change Tl+ flux (R275C/beta4) -0.016

CN1CCN(C(=O)O[C@H]2c3nccnc3C(=O)N2c2ccc(Cl)cn2)CC1
inactive: fluorescence ratio [1] 1 | inhibition [2] -4.09% | inhibition [3] -4.29% | fluorescence ratio [4] 1.03 | outcome [16] | outcome [9] | outcome [10] | outcome [13] | log fold change Tl+ flux (F380Y/beta4) -0.00667 | log fold change Tl+ flux [7] -0.0271 | log fold change Tl+ flux (R275C/beta4) 0.00608

c1ccc2c(c1)Nc1ccccc1S2
inactive: fluorescence ratio [1] 0.96 | inhibition [2] 1.53% | inhibition [3] 5.12% | fluorescence ratio [4] 0.95 | z-score [5] 0.0903 | log fold change Tl+ flux (F380Y/beta4) -0.0296 | log fold change Tl+ flux [7] -0.0274 | log fold change Tl+ flux (R275C/beta4) -0.0162

CNCC(O)c1ccc(O)cc1 (stereo not drawn)
inactive: fluorescence ratio [1] 0.99 | inhibition [2] -1.09% | inhibition [3] -0.39% | fluorescence ratio [4] 0.96 | z-score [5] -0.502 | outcome [8] | outcome [16] | outcome [9] | outcome [10] | outcome [11] | outcome [12] | outcome [13] | outcome [14] | outcome [15] | log fold change Tl+ flux (F380Y/beta4) -0.01 | log fold change Tl+ flux [7] 0.0291 | log fold change Tl+ flux (R275C/beta4) -0.013

NP(N)(=O)NC(=O)c1ccc(F)cc1
inactive: remaining activity [6] 91.8%

NN=C(N)N
inactive: remaining activity [6] 98% | outcome [8] | outcome [11] | outcome [12] | outcome [14] | outcome [15]

COc1cccc([C@@]2(O)CCCC[C@@H]2CN(C)C)c1
inactive: z-score [5] 0.404 | log fold change Tl+ flux (F380Y/beta4) -0.0244 | log fold change Tl+ flux [7] -0.0312 | log fold change Tl+ flux (R275C/beta4) -0.00931

CC[C@]1(O)CC[C@H]2[C@@H]3CCC4=CCCC[C@@H]4[C@H]3CC[C@@]21C
active: log fold change Tl+ flux (F380Y/beta4) -0.128 | log fold change Tl+ flux [7] 0.141 | log fold change Tl+ flux (R275C/beta4) 0.243
inactive: fluorescence ratio [1] 1.02 | inhibition [2] -2.77% | inhibition [3] 1.44% | fluorescence ratio [4] 1.02

COC[C@@H](NC(C)=O)C(=O)NCc1ccccc1
inactive: outcome [8] | outcome [9] | outcome [11] | outcome [12] | outcome [13] | outcome [14] | outcome [15]
